# Where “and” joins values, the source holds several entries; their conditions need not be identical. Equal entries are not always repeated. Results filed as inconclusive are left out. A number with no mark means an inactive call. Calls of active or inactive are those of the source. The call rests on the fitted dose curve; in most records, active means well fitted curve in the direction sought with a large enough effect; inconclusive means small, poorly fitted or top-dose-only effect, or another doubt; inactive means no such curve, though single readings can be large; an effect the other way counts as inactive or inconclusive.
# Assay: Viability qHTS for spleen associated tyrosine kinase inhibitor (SYKi) naive MV4-11 cells (AID 1963823); further: nearly all actives have a fitted effect of over 40% in size
# Settings: MV4-11 AML viability, CellTiter-Glo luminescence, 72 h; series mostly up to 45 µM
# How it was run: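 SYKi-naive MV4-11 AML cells, 500 per well, were exposed to library compounds for 72 hr at 37 C, 5% CO2. Viability was then read by CellTiter-Glo luminescence after 10 min at room temperature.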
# Potency means the concentration at half of the fitted maximal effect.
row,Structure (SMILES),Potency
1,COC(=O)[C@@H]1[C@H]2C[C@H]3c4[nH]c5ccccc5c4CCN3C[C@@H]2CC[C@@H]1O,inactive
2,CCN(CC)CCNC(C(=O)OCCC(C)C)c1ccccc1 (stereo not given),inactive
3,CC(C)(C)C(O)/C=C/c1ccc2c(c1)OCO2 (stereo not given),inactive
4,Cc1ccc(C(=O)C(=O)O)cc1C,inactive
5,O=C(/C=C/c1ccc(CN(CCO)CCc2c[nH]c3ccccc23)cc1)NO,74.2 nM (active)
6,O=C(CCCN1CC=C(n2c(=O)[nH]c3ccccc32)CC1)c1ccc(F)cc1,inactive
7,N#CC1(c2ccc(F)cc2)CCC(=O)CC1,inactive
8,COc1cc(-c2cn(C)c(=O)c3cnccc23)cc(OC)c1CN(C)C,inactive
9,CC[C@H]1OC(=O)[C@H](C)[C@@H](O[C@H]2C[C@@](C)(OC)[C@@H](O)[C@H](C)O2)[C@H](C)[C@@H](O[C@@H]2O[C@H](C)C[C@H](N(C)C)[C@H]2O)[C@](C)(O)C[C@@H](C)C(=O)[C@H](C)[C@@H](O)[C@]1(C)O,inactive
10,O=C(O)c1ccc(CN2CCC(CN[C@@H]3C[C@H]3c3ccccc3)CC2)cc1,inactive
11,Cc1cc(=O)oc2cc(O[C@@H]3SC[C@@H](O)[C@H](O)[C@H]3O)ccc12,inactive
12,O=S(=O)(O)c1cc(I)c(O)c2ncccc12,15 nM (active)
13,O=C1c2ccccc2S(=O)(=O)N1CCCCN1CCN(c2ncccn2)CC1,inactive
14,Cc1cc(NS(=O)(=O)c2ccc(N)cc2)no1,inactive
15,CC1=C(/C=C/C(C)=C/C=C/C(C)=C/C=C/C=C(C)/C=C/C=C(C)/C=C/C2=C(C)CCCC2(C)C)C(C)(C)CCC1,23500 nM (active)
16,CCC1C(=O)OCC1Cc1cncn1C (stereo not given),inactive
17,CC1(C)[C@@H](O)CC[C@]2(C)[C@H]3C(=O)C=C4[C@@H]5C[C@@](C)(C(=O)O)CC[C@]5(C)CC[C@@]4(C)[C@]3(C)CC[C@@H]12,inactive
18,Cc1[nH]nc2ncc(C(=O)N3CCC[C@H]3c3ccc(Cl)cc3)cc12,5250 nM (active)
19,Cc1ncc(CO)c(CN)c1O,inactive
20,COC(=O)[C@@H](N)Cc1ccc(O)c(O)c1,inactive

row,Structure (SMILES),Potency
1,COc1ccccc1N1CCN(CCCCNC(=O)c2ccc(-c3ccc(C(C)=O)cc3)cc2)CC1,inactive
2,CC(C)CNc1ccnc(NCc2csc(-c3ccccc3)n2)n1,1660 nM (active)
3,Cc1ccsc1C(=CCCN1CCC[C@@H](C(=O)O)C1)c1sccc1C,inactive
4,O=C([O-])C[O-].[Pt+2],inactive
5,CN1CCN(c2ccc(-c3cccc(CN4CCOCC4)c3)cc2NC(=O)c2c[nH]c(=O)cc2C(F)(F)F)CC1,inactive
6,CC(=O)[C@@]1(O)CC[C@H]2[C@@H]3C[C@H](C)C4=CC(=O)C=C[C@]4(C)[C@@]3(F)[C@@H](O)C[C@@]21C,inactive
7,Nc1ccc(S(=O)(=O)NC(=O)c2ccccc2)cc1,inactive
8,CCCOc1ccc2c(c1)CC[C@@H]1[C@@H]2CC[C@]2(C)C(OC)CC[C@@H]12 (stereo not given in full),inactive
9,Cc1ccc(O)c(-n2nc3ccccc3n2)c1,inactive
10,c1ccc2c(c1)CCc1ccccc1N2,inactive
11,COc1cc(NS(=O)(=O)c2ccc(N)cc2)nc(C)n1,inactive
12,O=C1OC(COc2ccccc2[N+](=O)[O-])CC1Cc1ccccc1 (stereo not given),inactive
13,CCOC(=O)c1cnc2c(cnn2CC)c1NN=C(C)C,inactive
14,Cc1ccc(/C=N/n2c(-c3ccccc3)csc2=S)cc1,inactive
15,CC(C)(C)C(=O)OCOC(=O)[C@@H]1N2C(=O)[C@@H](NC(=O)[C@H](N)c3ccccc3)[C@H]2SC1(C)C,inactive
16,CO[C@@H](C)Cn1c(=O)n(C)c2cnc3ccc(-c4cncc(C(C)(C)O)c4)cc3c21,82 nM (active)
17,CN1C(N)=N[C@](C)(c2cc(NC(=O)c3ccc(F)cn3)ccc2F)CS1(=O)=O,inactive
18,CCC(=O)NS(=O)(=O)c1ccc(-c2c(-c3ccccc3)noc2C)cc1,inactive
19,Cc1cc(C)cc(OCC2CNC(=O)O2)c1 (stereo not given),inactive
20,O=C1NC(=O)C(c2ccccc2)(c2ccccc2)N1,inactive

# Assay: Cellular viability qHTS for adrenocortical cancer (ACC) cell line SW-13 (AID 1963989); further: nearly all actives have a fitted effect of over 65% in size;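 on activity (max response): cells grown in serum-free medium with ITS supplement; on the % scale 0 is the no-effect control and ±100 the full control effect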
# Settings: SW-13 ACC cells viability, CellTiter-Glo, 48 h; activity (max response): stronger effect = lower value
# How it was run: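 IC50 and maximal-response values come from four-parameter logistic fits of titration data. SW-13 cells in serum-free medium received compounds (up to 46 uM final) for 48 h before CellTiter-Glo luminescence.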
Structure (SMILES),activity (max response),Potency
COC(=O)[C@@H]1[C@H]2C[C@H]3c4[nH]c5ccccc5c4CCN3C[C@@H]2CC[C@@H]1O,-16.5%,–
CCN(CC)CCNC(C(=O)OCCC(C)C)c1ccccc1 (stereo not given),-2.2%,–
CC(C)(C)C(O)/C=C/c1ccc2c(c1)OCO2 (stereo not given),-8.69%,–
Cc1ccc(C(=O)C(=O)O)cc1C,1.9%,–
O=C(/C=C/c1ccc(CN(CCO)CCc2c[nH]c3ccccc23)cc1)NO,–,708 nM (active)
O=C(CCCN1CC=C(n2c(=O)[nH]c3ccccc32)CC1)c1ccc(F)cc1,-10.3%,–
N#CC1(c2ccc(F)cc2)CCC(=O)CC1,6.7%,–
COc1cc(-c2cn(C)c(=O)c3cnccc23)cc(OC)c1CN(C)C,-6.63%,–
CC[C@H]1OC(=O)[C@H](C)[C@@H](O[C@H]2C[C@@](C)(OC)[C@@H](O)[C@H](C)O2)[C@H](C)[C@@H](O[C@@H]2O[C@H](C)C[C@H](N(C)C)[C@H]2O)[C@](C)(O)C[C@@H](C)C(=O)[C@H](C)[C@@H](O)[C@]1(C)O,4.41%,–
O=C(O)c1ccc(CN2CCC(CN[C@@H]3C[C@H]3c3ccccc3)CC2)cc1,7.26%,–
Cc1cc(=O)oc2cc(O[C@@H]3SC[C@@H](O)[C@H](O)[C@H]3O)ccc12,12.3%,–
O=S(=O)(O)c1cc(I)c(O)c2ncccc12,0.547%,–
O=C1c2ccccc2S(=O)(=O)N1CCCCN1CCN(c2ncccn2)CC1,-8.3%,–
Cc1cc(NS(=O)(=O)c2ccc(N)cc2)no1,13.2%,–
CC1=C(/C=C/C(C)=C/C=C/C(C)=C/C=C/C=C(C)/C=C/C=C(C)/C=C/C2=C(C)CCCC2(C)C)C(C)(C)CCC1,-7.78%,–
CCC1C(=O)OCC1Cc1cncn1C (stereo not given),6.41%,–
CC1(C)[C@@H](O)CC[C@]2(C)[C@H]3C(=O)C=C4[C@@H]5C[C@@](C)(C(=O)O)CC[C@]5(C)CC[C@@]4(C)[C@]3(C)CC[C@@H]12,3.49%,–
Cc1[nH]nc2ncc(C(=O)N3CCC[C@H]3c3ccc(Cl)cc3)cc12,-6.61%,–
Cc1ncc(CO)c(CN)c1O,7.61%,–
COC(=O)[C@@H](N)Cc1ccc(O)c(O)c1,-15%,–

Structure (SMILES),activity (max response),Potency
COc1ccccc1N1CCN(CCCCNC(=O)c2ccc(-c3ccc(C(C)=O)cc3)cc2)CC1,-20.9%,–
CC(C)CNc1ccnc(NCc2csc(-c3ccccc3)n2)n1,–,11200 nM (active)
Cc1ccsc1C(=CCCN1CCC[C@@H](C(=O)O)C1)c1sccc1C,0.503% and 7.63%,–
O=C([O-])C[O-].[Pt+2],-1.3%,–
CN1CCN(c2ccc(-c3cccc(CN4CCOCC4)c3)cc2NC(=O)c2c[nH]c(=O)cc2C(F)(F)F)CC1,-3.17%,–
CC(=O)[C@@]1(O)CC[C@H]2[C@@H]3C[C@H](C)C4=CC(=O)C=C[C@]4(C)[C@@]3(F)[C@@H](O)C[C@@]21C,3.6%,–
Nc1ccc(S(=O)(=O)NC(=O)c2ccccc2)cc1,4.69%,–
CCCOc1ccc2c(c1)CC[C@@H]1[C@@H]2CC[C@]2(C)C(OC)CC[C@@H]12 (stereo not given in full),13.8%,–
Cc1ccc(O)c(-n2nc3ccccc3n2)c1,-8.34%,–
c1ccc2c(c1)CCc1ccccc1N2,-6.25%,–
COc1cc(NS(=O)(=O)c2ccc(N)cc2)nc(C)n1,1.38%,–
O=C1OC(COc2ccccc2[N+](=O)[O-])CC1Cc1ccccc1 (stereo not given),-13.4%,–
CCOC(=O)c1cnc2c(cnn2CC)c1NN=C(C)C,7.42%,–
Cc1ccc(/C=N/n2c(-c3ccccc3)csc2=S)cc1,8.75%,–
CC(C)(C)C(=O)OCOC(=O)[C@@H]1N2C(=O)[C@@H](NC(=O)[C@H](N)c3ccccc3)[C@H]2SC1(C)C,8.43%,–
CO[C@@H](C)Cn1c(=O)n(C)c2cnc3ccc(-c4cncc(C(C)(C)O)c4)cc3c21,–,3550 nM (active)
CN1C(N)=N[C@](C)(c2cc(NC(=O)c3ccc(F)cn3)ccc2F)CS1(=O)=O,-4.84%,–
CCC(=O)NS(=O)(=O)c1ccc(-c2c(-c3ccccc3)noc2C)cc1,-1.9%,–
Cc1cc(C)cc(OCC2CNC(=O)O2)c1 (stereo not given),4.02%,–
O=C1NC(=O)C(c2ccccc2)(c2ccccc2)N1,-5.02%,–

# From PubChem BioAssay (NCATS)
